High-throughput results (PubChem BioAssay)
Rows were chosen to be rich in hits. Some 4.7% of all compounds tested hit in one or more screens of this group.
D1 PAM = potentiators of human D1 dopamine receptor; HEK293 TREx D1 cells, calcium flux, dopamine EC20 potentiation; potentiation, % at 10 µM; P21728; actives 0.036% (n = 360,000); in the data active = potentiation above about 30%; also: 0% is about no effect
TRHR agonist = activates the human TRH receptor. P34981. TRHR cells, calcium flux fluo-8, FDSS agonist mode. activation, % at 2 µM. actives 0.18% (n = 360,000); also: 0% is about no effect
Target sequence (P34981 whole entry, looked up): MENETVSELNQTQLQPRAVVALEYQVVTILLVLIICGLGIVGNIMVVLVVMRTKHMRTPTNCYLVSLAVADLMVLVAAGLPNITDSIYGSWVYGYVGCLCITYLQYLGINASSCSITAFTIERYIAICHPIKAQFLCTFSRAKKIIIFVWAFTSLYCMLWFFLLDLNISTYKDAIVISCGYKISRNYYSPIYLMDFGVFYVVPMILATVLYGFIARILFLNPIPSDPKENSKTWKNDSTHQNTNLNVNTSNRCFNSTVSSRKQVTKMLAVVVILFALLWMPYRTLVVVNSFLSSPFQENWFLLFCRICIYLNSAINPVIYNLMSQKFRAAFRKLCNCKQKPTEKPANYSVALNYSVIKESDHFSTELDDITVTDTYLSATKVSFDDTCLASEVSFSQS
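Fluo-8-loaded TRHR cells; 10 s baseline, compound added, kinetic Ca2+ fluorescence read 1/s, agonist mode.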
D1 ag = human D1 receptor agonism. HEK293 T-REx D1 cells, calcium flux, agonist mode. actives 1% (n = 360,000). activation, % at 2 µM; also: 0% is about no effect
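Tetracycline-induced HEK293 TREx D1 cells, force-coupled to calcium signalling, were dye-loaded with a no-wash calcium kit. Compound was pin-added after a 10 s baseline. Fluorescence was read kinetically at 1 cycle/s for 180 s, with calcium rises flagged as agonism.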
TRHR PAM = allosterically enhances the human TRH receptor. TRHR cells, fluo-8 calcium fluorescence, EC20 TRH enhancement. P34981. actives 0.66% (n = 360,000). enhancement, % at 2 µM; in the data active = enhancement above about 30%; also: 0% is about no effect
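Enhancer read-out: after compound pinning and an initial kinetic agonist-mode read, an EC20 of TRH (10 nM final) was injected and fluo-8 calcium signal (Ex 480/Em 530) followed at 1 s/cycle for 100 cycles in TRHR-expressing cells.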
D1 antag = blocks dopamine activation of the human D1 receptor. P21728. HEK293 TREx D1 cells, calcium flux, dopamine EC80; stronger effect = lower value. activity change, negative = inhibition, % at 10 µM. actives 3.2% (n = 360,000); in the data active = activity change below about -30%; also: % is scaled to controls: 0 for no effect and ±100 for the full control effect
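Using tetracycline-induced force-coupled D1 Hek293 cells and a calcium dye, signals were followed for 180 s after compound, then for 180 s after EC80 dopamine, to detect inhibitors.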
Active calls of the source: *; . = not tested or not shown; ! = not confirmed by another sample. Rule as the data show it, unless noted: active = activation above about 30%; inactive = the rest.

SMILES	D1 PAM	TRHR agonist	D1 ag	TRHR PAM	D1 antag
COc1cccc(OCc2nnc(-c3cccs3)o2)c1	2	0	2	11	-32*
O=c1[nH]c2ccccc2nc1/C=C/c1ccccc1	-6	2	4	1	-7
O=C(CCCSc1ccc(Cl)cc1)Nc1ccccc1O	-9	-1	33*	-3	3
Cc1cc(C(C)(C)C)ccc1OCCCCN1CCCC1	4	0	30	1	-13
CCn1c(CNc2ccc(F)cc2)nnc1SCC(=O)N1CCCc2ccccc21	1	0	2	0	-31*
CCCCOc1cccc(C2C(C(=O)c3ccc(C)o3)=C(O)C(=O)N2c2nnc(C)s2)c1 (stereo not given)	-2	3	8	-4	10
Cc1ccccc1NC(=O)c1cnc2sc(N3CCCC3)nn2c1=O	-4	1	3	4	-15
COCCCNCCCOc1ccc(Cl)cc1Br	-4	2	8	1	-1
O=C(N/N=C/c1ccc([N+](=O)[O-])cc1)c1cc2ccccc2o1	-5	0	1	-2	-16
O=C(OCn1nnc2ccccc2c1=O)c1cc(-c2ccccc2Cl)nc2ccccc12	-7	0	3	0	4
Cc1ccc(NC(=S)NCc2ccccc2)cc1[N+](=O)[O-]	-8	1	23	-6	-21
COc1ccc(Nc2cc(C)nc(-n3nc(C)cc3C)n2)cc1Cl	0	0	4	-4	-34*
CC(C)OCCCNC(=O)CN1C(=O)COc2ccc(S(=O)(=O)N3CCOCC3)cc21	-3	0	0	-9	8
Cc1ccc(CCNC(=O)CN2CCN(Cc3ccc(Cl)cc3)C2=O)cc1	0	-1	1	-7	-15
COc1ccccc1N1CCN(C(=O)CCn2nc(C)c(S(=O)(=O)N3CCCC3)c2C)CC1	0	-2	1	2	-4
CCOC(=O)N1CCN(c2c(Nc3cc(C)[nH]n3)c(=O)c2=O)CC1	.	0	3	35*	24
Cc1csc2nc(COc3ccc(NC(=O)C(C)C)cc3)cc(=O)n12	0	0	1	3	-7
CC1CCN(CCOCCOc2ccc(Br)cc2Cl)CC1	-18	1	13	-3	-33*
N#Cc1c2ccc([N+](=O)[O-])cc2[n+]([O-])n1-c1ccccc1	-6	0	7	0	-61*
Cc1cc(=O)n(CC(=O)Nc2ccc(Cl)c(Cl)c2)c(-n2nc(C)cc2C)n1	1	-1	10	10	.
CN(c1ccc(F)cc1)S(=O)(=O)N1CCCC(C(=O)NCCc2ccccc2)C1 (stereo not given)	-6	-1	14	2	-8
CCOC(=O)N1CCc2c(sc3c2c(=O)n(-c2ccc(Cl)cc2)c(=O)n3CC(=O)c2ccc(F)cc2)C1	-4	5	22	5	-31*
CC1(C)CC(NCCN2CCN(C3=CC(=C(C#N)C#N)CC(C)(C)C3)CC2)=CC(=C(C#N)C#N)C1	-5	0	0	2	2
Cc1c(NC(=O)c2cc(-c3ccc(Cl)cc3)on2)c(=O)n(-c2ccccc2)n1C	-10	-1	2	30*!	-8
Cc1ccc(CN(C(=O)COc2ccc(Cl)c(C)c2)c2ccccn2)o1	0	0	-2	2	-3
SMILES	D1 PAM	TRHR agonist	D1 ag	TRHR PAM	D1 antag
CC(=O)c1ccc(NC(=O)c2cc(C3CC3)nc3c2c(C)nn3-c2ccc(C)cc2)cc1	-4	0	4	10	-13
O=S(=O)(c1cccs1)N1CCC(Cc2ccccc2)CC1	0	1	11	-11	-42*
CCOc1ccc(Nc2cc(C)nc(-n3nc(C)cc3C)n2)cc1	-5	-1	1	-7	-33*
C#CCn1c(-c2cccs2)nc2ccccc21	-5	1	2	32*	23
CC(=O)c1ccc(N2CCN(c3nc4c(S(=O)(=O)c5ccc(C)c(C)c5)nnn4c4ccc(Cl)cc34)CC2)cc1	-2	0	1	0	10
CCn1c(COc2cccc(C)c2)nc2ccccc21	-6	-1	7	-3	-32*!
O=C(Nc1cccc(C(=O)N2CCN(Cc3ccccc3)CC2)c1)c1ccccc1	-7	0	3	8	-39*
CCCc1cc(C(=O)Nc2cccc([N+](=O)[O-])c2)cs1	-5	0	11	-1	-32*
CS(=O)(=O)N(CCCC(=O)N1CCCCCC1)c1cccc(Cl)c1	0	0	7	5	-38*
Cn1c(=O)c2sccc2n2c(CCC(=O)NCc3ccc(F)cc3)nnc12	1	0	1	-1	-7
COc1ccc2nc(SCC(=O)N(C)CC(=O)Nc3ccc(F)cc3)[nH]c2c1	-5	0	0	36*	8
Cc1[nH]c(=O)c(C#N)c(C)c1Cc1ccc(Cl)cc1Cl	6	-1	0	0	-62*
COC(=O)CSc1nc2sc3c(c2c(=O)n1Cc1ccccc1)CCC(C(C)(C)C)C3 (stereo not given)	-1	0	1	8	5
Fc1cccc(-c2nnn3c2nc(NC2CCCCC2)c2ccccc23)c1	3	0	4	-2	15
CCCCC12CN3CC(C)(CN(C1)C3c1c[nH]c3ccccc13)C2=O (stereo not given)	1	5	-2	1	0
Cc1cccc(OCCCCn2nnc3sc4c(c3c2=O)CCC(C)C4)c1 (stereo not given)	0	0	-1	4	-2
CCCSc1ncc(Cl)c(C(=O)Nc2ccc(S(=O)(=O)N(C)c3ccccc3)cc2)n1	1	1	16	-1	7
CN(CCCC1CCCC1)C(=O)CC1C(=O)NCCN1Cc1cccc(F)c1F (stereo not given)	30*	0	0	4	9
O=C1NC2(CCCCCC2)C(=O)N1Cc1ccccc1F	2	-1	3	2	-33*
Cc1cc(C)n(-c2nc3ccccc3nc2Nc2cccc(C)c2C)n1	0	1	1	-2	7
CC(=O)Nc1c(C)nn(-c2ccccc2)c1N1CCC(C(=O)Nc2ccccc2C(F)(F)F)CC1	0	0	-1	0	1
COc1cccc(Cn2c(SCC(=O)N(C)c3ccccc3)nc3ccccc32)c1	-1	-1	3	-5	3
CN1CCN(S(=O)(=O)c2cc([N+](=O)[O-])ccc2N/N=C/c2ccc(Cl)cc2)CC1	-5	0	1	2	3
COc1ccc(CCNC(=O)c2cc(-c3ccccc3O)n[nH]2)cc1OC	-1	-1	3	-3	-33*
COCCn1c(Cc2ccccc2)nnc1SC(C)C(=O)NC1CC1 (stereo not given)	-2	0	1	-3	-43*
COC(=O)[C@H]1CCCN1C(=O)Nc1cccc(Oc2c(F)c(F)c(F)c(F)c2F)c1	-2	0	4	-4	-31*
